The text below walks through data of the supplement of paper PMC9177965.

Several values for one entry are separate records, joined by “and”; a condition that tells them apart may be missing. Identical values can stand only once.

The test system of the assay is HT29 RNF43 G659fs (RNF43 659mut, CRISPR-edited). Kind of assay: cell viability activity relative to DMSO (negative = inhibition); higher = more viable cells (less growth inhibition). Conditions: 5 µM; 96 h. As for the experimental part:
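Broad Repurposing Library primary screen at a single dose of 5 uM. HT29 sg-Ctrl and HT29 RNF43 G659fs CRISPR-edited isogenic cells were seeded at 2500 cells/well in 384-well plates in duplicate and treated for 96 h. Viability was read by CellTiter-Glo and reported as % activity relative to DMSO, with MG132 as the positive control (negative = growth inhibition).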
Turning to `O=Cc1cn(Cc2ccc(Cl)cc2)c2ccccc12`, the cell viability activity is -38.7%.

Consider `COC(=O)C[C@](O)(CCC(C)(C)O)C(=O)O[C@@H]1C(OC)=C[C@]23CCCN2CCc2cc4c(cc2[C@H]13)OCO4`, for which the cell viability activity is -89.5%.

Take `C[C@@]1(CO)[C@H](O)CC[C@@]2(C)[C@H]1CC[C@H]1C[C@@H]3C[C@@]12CC[C@]3(O)CO`: the cell viability activity is -31.8%.

Consider `COc1ccc(C[C@H]2NC[C@H](O)[C@H]2OC(C)=O)cc1`, for which the cell viability activity is -91.2%.

In the case of `C[C@]12O[C@H](C[C@]1(O)CO)n1c3ccccc3c3c4c(c5c6ccccc6n2c5c31)CNC4=O`, the cell viability activity was -88.5%.

As to `COc1cc2c(c(OC)c1OC)-c1ccc(OC)c(=O)cc1[C@@H](NC(C)=O)CC2`, the cell viability activity was -55.9% and -56.4%.

As to `O=[N+]([O-])C=Cc1ccc2c(c1)OCO2`, the cell viability activity was -25.8%.

For the compound `C[C@@H]1O[C@@H](O[C@@H]2C=C3CC[C@@H]4[C@H](CC[C@]5(C)[C@@H](c6ccc(=O)oc6)CC[C@]45O)[C@@]3(C)CC2)[C@H](O)[C@H](O)[C@H]1O`, the cell viability activity is -81.8%.

On to `CC[C@@]1(O)C(=O)OCc2c1cc1n(c2=O)Cc2cc3ccccc3nc2-1`, for which the cell viability activity was -94%.

For `C=C(C)[C@H]1Cc2c(ccc3c2O[C@@H]2COc4cc(OC)c(OC)cc4[C@@H]2C3=O)O1`, the cell viability activity was -61.5%.

Consider `COc1cc([C@@H]2c3cc4c(cc3[C@H](O)[C@H]3COC(=O)[C@H]23)OCO4)cc(OC)c1OC`, for which the cell viability activity was -59.9%.

On to `Oc1cc(Cl)ccc1Oc1ccc(Cl)cc1Cl`, for which the cell viability activity was -89.3%.

In the case of `c1ccc2c(c1)[I+]c1ccccc1-2`, the cell viability activity is -61.9%.

As to `CC[C@@H](C(=O)[C@@H](C)[C@@H](O)[C@H](C)[C@@H]1O[C@@H]([C@@H](CC)C(=O)O)CC[C@@H]1C)[C@H]1O[C@]2(C=C[C@@H](O)[C@]3(CC[C@@](C)([C@H]4CC[C@](O)(CC)[C@H](C)O4)O3)O2)[C@H](C)C[C@@H]1C`, the cell viability activity is -79.3%.

In the case of `C[C@@H]1O[C@@H](O[C@H]2C[C@@H](O)[C@]3(CO)[C@H]4[C@H](O)C[C@]5(C)[C@@H](C6=CC(=O)OC6)CC[C@]5(O)[C@@H]4CC[C@]3(O)C2)[C@H](O)[C@H](O)[C@H]1O`, the cell viability activity is -90.4% and -90%.

Take `C=C1[C@@H](C)[C@H]2[C@H](Cc3ccccc3)NC(=O)[C@]23OC(=O)/C=C/[C@H](O)CCC[C@@H](C)C/C=C/[C@H]3[C@@H]1O`: the cell viability activity was -28.2%.

As to `COc1ccc(CCN2CCC(Nc3nc4ccccc4n3Cc3ccc(F)cc3)CC2)cc1`, the cell viability activity is -23.2%.

`C[C@H]1CCC/C=C/[C@@H]2C[C@H](O)C[C@H]2[C@H](O)/C=C/C(=O)O1`: the cell viability activity was -99.3% and -97.5%.

Take `Cc1sc2c(c1C)C(c1ccc(Cl)cc1)=N[C@@H](CC(=O)Nc1ccc(O)cc1)c1nnc(C)n1-2`: the cell viability activity is -56.2%.

For `COc1cccc2c1C(=O)c1c(O)c3c(c(O)c1C2=O)C[C@@](O)(C(=O)CO)C[C@@H]3O[C@H]1C[C@H](N2CCO[C@H](OC)C2)[C@H](O)[C@H](C)O1`, the cell viability activity was -96.6%.

In the case of `Oc1cccc2cccnc12`, the cell viability activity is -48.9%.

On to `N#Cc1cn([C@@H]2O[C@H](CO)[C@@H](O)[C@H]2O)c2ncnc(N)c12`, for which the cell viability activity was -94.2%.

As to `C/C=C(\C)C(=O)N[C@@H](c1ccccc1)[C@@H](O)C(=O)O[C@H]1C[C@@]2(O)[C@@H](OC(=O)c3ccccc3)[C@@H]3[C@]4(OC(C)=O)CO[C@@H]4C[C@H](O)[C@@]3(C)C(=O)[C@H](OC(C)=O)C(=C1C)C2(C)C`, the cell viability activity is -68.1%.

In the case of `C/C(=C\c1csc(C)n1)[C@@H]1C[C@@H]2O[C@@H]2CCC[C@H](C)[C@H](O)[C@@H](C)C(=O)C(C)(C)[C@@H](O)CC(=O)O1`, the cell viability activity is -69%.

On to `CC[C@@H]1/C=C/C=C/C[C@H](C)[C@H](O)[C@](C)(O)C(=O)[C@H](C)[C@@H](O)[C@H](C)C(=O)[C@H](C)[C@@H](O)[C@H](C)/C=C/C(=O)O[C@H]2[C@@H](C)[C@@H](CC1)O[C@@]1(CC[C@@H](C)[C@@H](C[C@H](C)O)O1)[C@@H]2C`, for which the cell viability activity was -38.4%.

In the case of `Clc1cccc(SC2CCNCC2)n1`, the cell viability activity is -56.2%.

Regarding `CO[C@H]1C[C@H](O[C@H]2CC[C@@]3(C)[C@H](CC[C@@H]4[C@@H]3CC[C@]3(C)[C@@H](C5=CC(=O)OC5)[C@@H](OC(C)=O)C[C@]43O)C2)O[C@@H](C)[C@@H]1O`, the cell viability activity is -84.3%.

As to `C/C1=C/C[C@@H](/C(C)=C/c2csc(C)n2)OC(=O)C[C@H](O)C(C)(C)C(=O)[C@H](C)[C@@H](O)[C@@H](C)CCC1`, the cell viability activity was -63.7%.

For `Cn1c(COP(=O)(NCCBr)NCCBr)cnc1[N+](=O)[O-]`, the cell viability activity is -53.2%.

For `COC(=O)NC(=S)Nc1ccccc1NC(=S)NC(=O)OC`, the cell viability activity is -31.4%.

As for `C/C(=C\c1csc(C)n1)[C@@H]1C[C@@H]2O[C@]2(C)CCC[C@H](C)[C@H](O)[C@@H](C)C(=O)C(C)(C)[C@@H](O)CC(=O)O1`, the cell viability activity was -51.7%.

As to `CC[C@H]1CN2CCc3cc(OC)c(OC)cc3[C@@H]2C[C@@H]1C[C@H]1NCCc2cc(OC)c(OC)cc21`, the cell viability activity was -93.8% and -97.5%.

In the case of `CC(C)(C)c1cc(C=C(C#N)C#N)cc(C(C)(C)C)c1O`, the cell viability activity was -79.1%.

On to `N#CC(C#N)=NNc1cccc(Cl)c1`, for which the cell viability activity was -83.3%.

As to `CCNC(=O)C[C@@H]1N=C(c2ccc(Cl)cc2)c2cc(OC)ccc2-n2c(C)nnc21`, the cell viability activity was -56.9%.

Turning to `Cc1sc2c(c1C)C(c1ccc(Cl)cc1)=N[C@@H](CC(=O)OC(C)(C)C)c1nnc(C)n1-2`, the cell viability activity is -60.2%.

Turning to `O=C(C[C@H]1NCCC[C@@H]1O)Cn1cnc2cc(Br)c(Cl)cc2c1=O`, the cell viability activity is -91.6%.

With `C[C@@H]1CC[C@@]2(OC1)O[C@H]1C[C@H]3[C@@H]4CC=C5C[C@@H](O[C@@H]6O[C@H](CO)[C@@H](O[C@@H]7O[C@@H](C)[C@H](O)[C@@H](O)[C@H]7O)[C@H](O)[C@H]6O[C@@H]6O[C@@H](C)[C@H](O)[C@@H](O)[C@H]6O)CC[C@]5(C)[C@H]4CC[C@]3(C)[C@H]1[C@@H]2C`, the cell viability activity was -25.8%.

Take `O=C1C=C2C=C[C@@H]3C[C@@]2(O1)[C@H]1CCCCN31`: the cell viability activity is -29.8%.

For the compound `C[C@]12CC[C@H](O)C[C@H]1CC[C@@H]1[C@@H]2C[C@@H](O)[C@]2(C)[C@@H](C3=CC(=O)OC3)CC[C@]12O`, the cell viability activity was -78.8%.
